Laboratory results: the supplement of paper PMC11732987, “Enantioselective OTUD7B fragment discovery through chemoproteomics screening and high-throughput optimisation” (Communications Chemistry, 2025)

Assays:
Assay in all cases: log2 ratio of Biotin-Ahx-Ub-VS probe labelling (fragment/DMSO); higher = less target engagement (more negative = stronger competition), active = hit call of the paper (q ≤ 0.05, log2 ratio ≤ -1)
Conditions in all cases: compound concentration: 200 uM; treatment time: 3 h
USP19 = molecular target: T1, USP19 (UniProt O94966)
T1 sequence (whole entry): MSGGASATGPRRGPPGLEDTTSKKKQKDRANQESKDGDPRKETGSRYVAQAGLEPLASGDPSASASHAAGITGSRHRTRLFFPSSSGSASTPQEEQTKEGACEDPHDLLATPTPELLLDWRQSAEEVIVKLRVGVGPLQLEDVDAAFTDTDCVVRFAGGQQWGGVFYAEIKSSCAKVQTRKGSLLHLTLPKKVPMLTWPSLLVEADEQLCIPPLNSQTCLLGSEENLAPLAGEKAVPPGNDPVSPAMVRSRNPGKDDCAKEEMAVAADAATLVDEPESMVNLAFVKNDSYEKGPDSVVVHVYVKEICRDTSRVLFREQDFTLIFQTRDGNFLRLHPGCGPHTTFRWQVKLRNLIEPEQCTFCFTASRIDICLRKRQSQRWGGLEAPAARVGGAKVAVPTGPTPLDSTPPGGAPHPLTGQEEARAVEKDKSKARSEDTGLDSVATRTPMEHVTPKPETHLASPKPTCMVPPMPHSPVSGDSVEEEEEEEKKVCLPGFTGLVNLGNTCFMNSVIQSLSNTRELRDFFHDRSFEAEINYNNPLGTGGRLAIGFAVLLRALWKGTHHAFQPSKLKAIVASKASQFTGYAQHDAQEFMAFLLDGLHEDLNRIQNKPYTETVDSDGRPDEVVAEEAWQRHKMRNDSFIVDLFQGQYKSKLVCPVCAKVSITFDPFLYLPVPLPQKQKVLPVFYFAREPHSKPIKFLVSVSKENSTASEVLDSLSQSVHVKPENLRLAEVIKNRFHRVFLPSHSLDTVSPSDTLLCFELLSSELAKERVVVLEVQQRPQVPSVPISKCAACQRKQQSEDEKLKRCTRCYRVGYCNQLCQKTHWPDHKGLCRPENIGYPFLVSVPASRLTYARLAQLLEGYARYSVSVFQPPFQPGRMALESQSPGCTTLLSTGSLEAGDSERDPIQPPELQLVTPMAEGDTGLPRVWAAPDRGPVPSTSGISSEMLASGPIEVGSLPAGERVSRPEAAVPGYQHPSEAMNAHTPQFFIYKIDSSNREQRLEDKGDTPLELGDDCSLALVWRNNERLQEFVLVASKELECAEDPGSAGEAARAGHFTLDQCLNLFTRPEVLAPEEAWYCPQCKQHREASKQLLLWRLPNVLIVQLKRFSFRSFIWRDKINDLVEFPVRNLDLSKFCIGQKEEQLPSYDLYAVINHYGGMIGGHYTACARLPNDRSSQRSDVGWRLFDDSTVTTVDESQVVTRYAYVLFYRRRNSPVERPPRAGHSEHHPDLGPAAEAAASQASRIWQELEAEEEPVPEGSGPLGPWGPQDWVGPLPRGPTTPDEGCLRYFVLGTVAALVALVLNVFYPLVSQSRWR
Method in brief: (§1)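 Labelled DUBs were enriched with NeutrAvidin, digested with LysC and trypsin, and run by diaPASEF LC-MS/MS. The labelling used Biotin-Ahx-Ub-VS at 0.5 µM final for 1 h on HEK293T lysate (495 µg per sample) previously treated in triplicate with fragment at 200 µM or vehicle for 3 h. Values are average log2 fragment/vehicle ratios by unpaired t-test on global-median-normalised Spectronaut quantities of proteins with ≥2 unique peptides.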

USP22 = molecular target: T2, USP22 (UniProt Q9UPT9)
T2 sequence (whole entry): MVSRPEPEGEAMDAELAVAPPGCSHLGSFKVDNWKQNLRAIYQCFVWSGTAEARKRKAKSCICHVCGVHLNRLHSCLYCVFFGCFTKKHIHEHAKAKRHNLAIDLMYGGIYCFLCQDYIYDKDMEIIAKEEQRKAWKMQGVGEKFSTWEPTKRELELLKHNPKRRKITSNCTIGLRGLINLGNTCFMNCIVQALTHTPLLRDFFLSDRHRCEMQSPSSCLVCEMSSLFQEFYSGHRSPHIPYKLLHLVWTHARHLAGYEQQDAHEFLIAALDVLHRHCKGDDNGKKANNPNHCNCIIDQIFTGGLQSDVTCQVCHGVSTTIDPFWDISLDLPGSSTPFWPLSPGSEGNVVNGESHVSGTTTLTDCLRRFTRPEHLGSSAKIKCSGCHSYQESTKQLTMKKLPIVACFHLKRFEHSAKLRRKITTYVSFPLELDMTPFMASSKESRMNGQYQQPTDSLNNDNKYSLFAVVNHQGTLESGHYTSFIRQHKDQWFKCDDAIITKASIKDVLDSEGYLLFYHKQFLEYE
Method in brief: as §1

USP24 = USP24 (UniProt Q9UPU5)
USP24, sequence (Q9UPU5 whole entry): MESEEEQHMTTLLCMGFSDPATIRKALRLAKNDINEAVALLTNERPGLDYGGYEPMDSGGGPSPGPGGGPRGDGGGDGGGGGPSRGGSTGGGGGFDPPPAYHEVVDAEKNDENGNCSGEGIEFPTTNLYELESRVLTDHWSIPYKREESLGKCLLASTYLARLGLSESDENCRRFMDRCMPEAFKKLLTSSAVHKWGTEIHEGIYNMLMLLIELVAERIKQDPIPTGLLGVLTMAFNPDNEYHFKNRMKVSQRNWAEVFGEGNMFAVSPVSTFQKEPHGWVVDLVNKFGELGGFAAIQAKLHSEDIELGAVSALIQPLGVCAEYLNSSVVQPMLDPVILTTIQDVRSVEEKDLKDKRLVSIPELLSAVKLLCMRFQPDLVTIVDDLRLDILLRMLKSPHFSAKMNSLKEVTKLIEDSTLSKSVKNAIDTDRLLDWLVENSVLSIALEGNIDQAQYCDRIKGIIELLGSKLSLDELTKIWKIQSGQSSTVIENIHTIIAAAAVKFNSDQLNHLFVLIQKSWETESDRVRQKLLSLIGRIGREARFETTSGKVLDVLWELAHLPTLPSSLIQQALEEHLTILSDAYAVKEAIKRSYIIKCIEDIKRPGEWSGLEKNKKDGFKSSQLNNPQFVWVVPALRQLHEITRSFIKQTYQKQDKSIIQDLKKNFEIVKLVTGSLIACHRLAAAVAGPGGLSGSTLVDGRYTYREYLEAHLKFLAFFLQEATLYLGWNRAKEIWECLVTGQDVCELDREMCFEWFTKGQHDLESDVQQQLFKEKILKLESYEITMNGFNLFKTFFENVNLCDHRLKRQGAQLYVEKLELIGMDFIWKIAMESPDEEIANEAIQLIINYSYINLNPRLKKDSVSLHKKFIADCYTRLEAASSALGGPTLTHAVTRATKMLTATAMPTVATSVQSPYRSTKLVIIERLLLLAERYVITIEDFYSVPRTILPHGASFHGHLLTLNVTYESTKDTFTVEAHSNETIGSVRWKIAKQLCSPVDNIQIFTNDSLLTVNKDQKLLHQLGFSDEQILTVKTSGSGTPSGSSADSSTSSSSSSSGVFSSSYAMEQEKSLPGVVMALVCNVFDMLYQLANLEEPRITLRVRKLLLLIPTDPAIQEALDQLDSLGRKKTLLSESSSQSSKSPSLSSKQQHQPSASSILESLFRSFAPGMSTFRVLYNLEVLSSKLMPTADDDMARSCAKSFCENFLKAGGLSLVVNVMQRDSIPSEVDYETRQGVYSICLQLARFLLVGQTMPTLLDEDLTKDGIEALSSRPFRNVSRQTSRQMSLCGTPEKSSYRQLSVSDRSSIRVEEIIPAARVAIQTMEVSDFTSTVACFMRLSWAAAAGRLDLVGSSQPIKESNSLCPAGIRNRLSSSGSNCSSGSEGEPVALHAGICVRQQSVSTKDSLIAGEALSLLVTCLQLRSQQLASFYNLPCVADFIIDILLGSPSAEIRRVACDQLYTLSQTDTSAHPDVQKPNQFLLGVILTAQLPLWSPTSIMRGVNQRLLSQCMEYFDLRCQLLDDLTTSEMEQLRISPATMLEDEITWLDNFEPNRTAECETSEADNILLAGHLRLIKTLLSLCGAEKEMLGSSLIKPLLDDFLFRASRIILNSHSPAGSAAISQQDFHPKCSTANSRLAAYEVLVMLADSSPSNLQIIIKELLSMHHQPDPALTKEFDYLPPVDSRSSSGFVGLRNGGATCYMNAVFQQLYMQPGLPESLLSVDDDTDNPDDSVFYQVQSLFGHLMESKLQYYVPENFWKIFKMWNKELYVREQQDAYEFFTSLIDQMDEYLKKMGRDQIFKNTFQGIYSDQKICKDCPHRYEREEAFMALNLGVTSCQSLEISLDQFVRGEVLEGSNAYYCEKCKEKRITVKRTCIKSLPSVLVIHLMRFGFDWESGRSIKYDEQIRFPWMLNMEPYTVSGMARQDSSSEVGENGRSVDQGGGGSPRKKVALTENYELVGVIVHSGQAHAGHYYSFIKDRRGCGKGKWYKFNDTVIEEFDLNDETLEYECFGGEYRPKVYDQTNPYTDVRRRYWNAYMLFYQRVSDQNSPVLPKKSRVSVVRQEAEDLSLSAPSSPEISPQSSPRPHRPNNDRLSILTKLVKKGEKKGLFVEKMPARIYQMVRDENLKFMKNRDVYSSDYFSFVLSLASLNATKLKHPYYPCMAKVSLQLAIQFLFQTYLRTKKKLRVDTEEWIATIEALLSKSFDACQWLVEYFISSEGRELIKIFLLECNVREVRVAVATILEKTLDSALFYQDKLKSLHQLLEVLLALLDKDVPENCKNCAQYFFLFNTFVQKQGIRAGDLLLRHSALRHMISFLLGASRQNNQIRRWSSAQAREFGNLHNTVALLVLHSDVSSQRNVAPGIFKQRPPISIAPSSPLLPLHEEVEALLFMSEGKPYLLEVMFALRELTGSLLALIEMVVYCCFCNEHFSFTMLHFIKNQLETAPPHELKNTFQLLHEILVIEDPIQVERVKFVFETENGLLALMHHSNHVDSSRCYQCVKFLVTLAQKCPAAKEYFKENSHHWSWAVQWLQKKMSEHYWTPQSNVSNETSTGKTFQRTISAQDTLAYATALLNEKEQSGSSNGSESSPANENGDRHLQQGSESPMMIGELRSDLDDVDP
Method in brief: as §1

USP25 = molecular target: T3, USP25 (UniProt Q9UHP3)
T3 sequence (whole entry): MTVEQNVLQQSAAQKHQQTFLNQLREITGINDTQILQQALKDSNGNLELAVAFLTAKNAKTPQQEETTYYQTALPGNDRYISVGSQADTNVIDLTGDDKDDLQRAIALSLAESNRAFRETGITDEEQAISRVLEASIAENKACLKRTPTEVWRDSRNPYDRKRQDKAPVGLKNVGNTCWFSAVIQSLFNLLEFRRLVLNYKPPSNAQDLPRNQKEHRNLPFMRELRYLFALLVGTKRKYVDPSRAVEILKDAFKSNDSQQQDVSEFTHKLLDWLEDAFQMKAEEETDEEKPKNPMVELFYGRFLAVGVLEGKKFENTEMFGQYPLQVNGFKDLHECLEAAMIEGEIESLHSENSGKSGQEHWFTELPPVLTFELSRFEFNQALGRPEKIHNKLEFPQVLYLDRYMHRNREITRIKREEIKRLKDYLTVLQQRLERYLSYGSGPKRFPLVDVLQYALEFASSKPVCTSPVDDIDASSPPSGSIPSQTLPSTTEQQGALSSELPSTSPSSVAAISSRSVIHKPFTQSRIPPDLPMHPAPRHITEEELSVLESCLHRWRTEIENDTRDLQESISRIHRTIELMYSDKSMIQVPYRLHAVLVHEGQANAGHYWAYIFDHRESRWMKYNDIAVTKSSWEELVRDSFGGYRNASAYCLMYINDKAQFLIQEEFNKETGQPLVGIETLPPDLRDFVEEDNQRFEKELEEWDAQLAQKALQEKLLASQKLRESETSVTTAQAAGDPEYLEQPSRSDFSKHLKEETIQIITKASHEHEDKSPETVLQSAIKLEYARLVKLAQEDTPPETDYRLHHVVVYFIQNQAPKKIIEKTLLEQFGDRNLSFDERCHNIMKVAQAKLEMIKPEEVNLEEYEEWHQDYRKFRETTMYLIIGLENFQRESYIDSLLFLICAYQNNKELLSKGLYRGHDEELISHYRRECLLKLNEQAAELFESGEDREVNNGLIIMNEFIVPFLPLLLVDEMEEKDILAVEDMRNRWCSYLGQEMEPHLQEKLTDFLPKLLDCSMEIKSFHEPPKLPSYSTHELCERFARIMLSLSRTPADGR
Method in brief: as §1

USP28 = molecular target: T4, USP28 (UniProt Q96RU2)
T4 sequence (whole entry): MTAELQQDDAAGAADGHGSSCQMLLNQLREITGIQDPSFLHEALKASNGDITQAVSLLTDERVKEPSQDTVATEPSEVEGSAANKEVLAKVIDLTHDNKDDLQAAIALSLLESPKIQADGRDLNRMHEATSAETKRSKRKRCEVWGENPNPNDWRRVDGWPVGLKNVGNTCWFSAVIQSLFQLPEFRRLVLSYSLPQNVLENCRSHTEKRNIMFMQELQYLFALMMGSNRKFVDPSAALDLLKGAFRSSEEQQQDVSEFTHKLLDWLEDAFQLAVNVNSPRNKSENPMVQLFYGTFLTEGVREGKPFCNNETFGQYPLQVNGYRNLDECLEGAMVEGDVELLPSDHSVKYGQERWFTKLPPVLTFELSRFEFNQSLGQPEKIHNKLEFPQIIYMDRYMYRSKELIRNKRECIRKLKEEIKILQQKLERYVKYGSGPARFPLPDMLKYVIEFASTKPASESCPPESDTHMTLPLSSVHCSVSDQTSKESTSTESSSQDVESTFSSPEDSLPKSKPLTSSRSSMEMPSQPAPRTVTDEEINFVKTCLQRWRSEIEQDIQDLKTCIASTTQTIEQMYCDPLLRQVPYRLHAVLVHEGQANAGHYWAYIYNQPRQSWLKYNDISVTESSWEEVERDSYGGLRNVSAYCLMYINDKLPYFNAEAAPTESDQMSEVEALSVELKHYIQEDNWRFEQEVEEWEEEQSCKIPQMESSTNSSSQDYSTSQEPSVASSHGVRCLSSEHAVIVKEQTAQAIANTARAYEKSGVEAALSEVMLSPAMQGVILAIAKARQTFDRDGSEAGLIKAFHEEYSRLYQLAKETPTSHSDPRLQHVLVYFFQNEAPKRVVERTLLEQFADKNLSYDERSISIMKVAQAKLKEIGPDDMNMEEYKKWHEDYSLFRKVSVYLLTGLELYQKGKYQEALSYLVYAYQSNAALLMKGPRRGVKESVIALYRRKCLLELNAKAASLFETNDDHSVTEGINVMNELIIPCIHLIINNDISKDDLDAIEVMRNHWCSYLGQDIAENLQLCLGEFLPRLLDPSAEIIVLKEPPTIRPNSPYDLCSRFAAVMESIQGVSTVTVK
Method in brief: as §1

Measured: log2 ratio of Biotin-Ahx-Ub-VS probe labelling

CCc1c[nH]c(CNC(=O)CCl)n1.Cl
inactive: USP19 -0.279 | USP22 -0.0631 | USP24 -0.668 | USP25 -0.182 | USP28 -0.44
